# Hits are enriched below; roughly 1.1% of the tested compounds scored in any of these assays.
# MOR-DOR ag: agonists of OPRM1-OPRD1 heterodimerization, primary screen, cell-based, luminescence. Mu-type opioid receptor (Homo sapiens) + Delta-type opioid receptor (Homo sapiens), …. hit rate 0.3% among 340,000. AID 504326, 2011. cells. activation, % at 9.3 µM; in the data active = activation above about 18%
# HTR5A ag: HTR5A agonists in luminescence cell assay, primary screen, counter-screen for OPRM1-OPRD1 heterodimer agonist project, full-deck HTS. activation, % at 9.3 µM. 5-hydroxytryptamine receptor 5A (Homo sapiens), P47898. cell-based. hit rate 0.61% among 340,000; in the data active = activation mostly above about 9.5%, no sharp cut-off; inactive = mostly below about 7.6%
# Target sequence (P47898 whole entry, looked up): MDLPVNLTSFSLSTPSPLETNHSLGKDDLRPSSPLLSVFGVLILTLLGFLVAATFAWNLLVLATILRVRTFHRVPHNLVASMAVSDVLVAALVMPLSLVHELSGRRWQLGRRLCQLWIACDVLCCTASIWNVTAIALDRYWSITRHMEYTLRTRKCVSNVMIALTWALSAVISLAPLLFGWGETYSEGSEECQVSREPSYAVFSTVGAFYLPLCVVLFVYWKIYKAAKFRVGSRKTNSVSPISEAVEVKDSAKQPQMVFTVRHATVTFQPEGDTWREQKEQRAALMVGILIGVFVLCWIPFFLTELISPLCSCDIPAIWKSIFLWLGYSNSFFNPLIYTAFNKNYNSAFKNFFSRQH
# MOR-DOR inv ag: inverse agonists of MOR-DOR heterodimerization, primary screen, cell-based, luminescence; cell-based MOR-DOR heterodimer luminescence, inverse agonism; inhibition, % at 9.3 µM; hit rate 0.21% among 340,000; AID 504357, 2011; in the data active = inhibition above about 22%, passing the limit was not always enough
# HTR5A inv ag: HTR5A inverse agonists in luminescence cell assay, primary screen, counter-screen for OPRM1-OPRD1 heterodimer inverse agonist project, full-deck HTS | HTR5A cell line, inverse agonism | inhibition, % at 9.3 µM | hit rate 0.083% among 340,000; in the data active = inhibition mostly above about 23%, no sharp cut-off; inactive = mostly below about 18%
# MOR-DOR inv conf: inverse agonists of MOR-DOR heterodimerization, confirmation, cell-based, luminescence. shares compounds with MOR-DOR inv ag. cells expressing OPRM1/OPRD1 heterodimer. inhibition, % at 9.3 µM. hit rate 20% among 580. AID 504900, 2011; in the data active = inhibition above about 32%
# HTR5A inv count: HTR5A inverse agonists, counter-screen for OPRM1-OPRD1 inverse agonist project, cell-based, luminescence | shares compounds with MOR-DOR inv ag | inhibition, % at 9.3 µM | HTR5A-expressing cells, inverse agonism | 580 tested, under 10 active | AID 504914, 2011; call rule not given here
# Numbers stand for hits; - = inactive; . = no result shown.
SMILES,MOR-DOR ag,HTR5A ag,MOR-DOR inv ag,HTR5A inv ag,MOR-DOR inv conf,HTR5A inv count
C1=C(CCNc2ncnc3c2[nH]c2ccccc23)CCCC1,-,-,-,-,.,.
COc1ccccc1N(CC(=O)NCC1CCCO1)C(=O)CCC(=O)Nc1cc(C)on1 (configuration not stated),-,-,-,-,.,.
CCCCCNC(=O)CSC1=N/C(=C\c2ccc(Cl)c(Cl)c2)C(=O)N1CC,-,-,-,-,.,.
O=C1C(NS(=O)(=O)c2cccs2)=C(N2CCOCC2)C(=O)c2ccccc21,-,-,41,-,-,-
Cn1c(N=Nc2ccccc2)nc2ccccc21,-,-,43,-,-,-
CC(=O)CCC(=O)OCC(=O)c1ccc(C(F)(F)F)cc1,-,-,45,-,-,-
CCN(Cc1ccncc1)Cc1cn[nH]c1-c1cc(OC)c(OC)c(OC)c1,-,-,-,-,.,.
COc1ccc(N(/N=C2\Sc3ccccc3C2=O)C(C)=O)cc1,-,-,69.8,-,-,-
O=C(C1CCN(S(=O)(=O)c2ccccc2)CC1)N1CCc2ccccc21,-,-,-,-,.,.
O=C(C(=O)c1cccnc1)c1cccnc1,-,-,36,-,-,-
COc1ccc(CNC(=S)NNC(=O)c2cc3ccccc3o2)cc1,-,-,-,-,.,.
COc1cccc(NC(=O)COC(=O)COc2cccc3c2OC(C)(C)C3)c1,-,-,-,-,.,.
Cc1sc2ncnc(NCC(c3ccccc3)N(C)C)c2c1C (configuration not stated),-,-,-,-,.,.
Cc1cc(C)nc(SC2CCOC2=O)n1 (configuration not stated),-,-,-,-,.,.
Cc1ccc2cc(C=O)c(N3CCOCC3)nc2c1C,-,-,36,-,-,-
CC(=O)NC(c1ccc(Cl)cc1)c1c(O)ccc2ccc(O)cc12 (configuration not stated),-,-,33.0,-,-,-
CNC(=O)c1nnsc1S(=O)(=O)c1ccc(Cl)cc1,-,-,32,-,-,-
CN1C(=O)C(O)(C2COC(C)(C)CC2=O)c2cc(Br)ccc21 (configuration not stated),-,-,80.8,-,68.9,-
O=[N+]([O-])c1ccc(O)c(C=NNc2ccc(S(=O)(=O)O)cc2)c1,-,-,31,-,-,-
ON(CCc1ccncc1)Cc1ccccc1,-,-,44,-,-,-
COc1ccccc1OC(C)C(=O)N1CC(=O)Nc2ccccc21 (configuration not stated),-,-,-,-,.,.
CC1Nc2ncnc(N3CCN(c4ccccc4)CC3)c2N(Cc2ccc(Cl)cc2)C1=O (configuration not stated),-,-,57,-,33,63
O=C(N/N=C/c1cccc2cccnc12)c1ccccc1O,-,-,36,-,-,-
CC(C)(C)OC(=O)N1CCC[C@H]1C(=O)Nc1ccc(Br)cc1,-,-,-,-,.,.
O=C(c1ccco1)C(O)c1ccco1 (configuration not stated),-,-,70,35,-,-
SMILES,MOR-DOR ag,HTR5A ag,MOR-DOR inv ag,HTR5A inv ag,MOR-DOR inv conf,HTR5A inv count
CCCCCC(=O)N/N=C/c1cccs1,-,-,-,-,.,.
CCOC(=O)c1ccc(NC(=O)c2nc[nH]c2C(=O)NCCCCCNC(=O)OC(C)(C)C)cc1,-,-,-,-,.,.
Cn1c(=O)c2c(nc(N3CCNCC3)n2Cc2cccc3ccccc23)n(C)c1=O,-,-,42,-,-,-
CCOC(=O)CN1C(=O)C(=O)c2cccc(C)c21,-,-,75.4,-,-,-
CCOC(=O)c1cnc(SCC(=O)NNC(=O)c2ccco2)nc1N,-,-,-,-,.,.
CCCOc1ccc(C(=O)NCC(c2cccs2)N(C)C)cc1OC (configuration not stated),-,-,-,-,.,.
CCOc1ccc(S(=O)(=O)N2CCN(C3CC(=O)N(c4cccc(C(C)=O)c4)C3=O)CC2)cc1 (configuration not stated),-,-,-,-,.,.
O=C1c2ccccc2-c2c1nc1c([n+]2[O-])CCCC1,-,-,93,-,-,-
Cc1ccc(NC(=S)NNc2ncc(C(F)(F)F)cc2Cl)cc1,-,-,55,-,-,-
COCCN=C1N[C@@H](c2cccc(C(F)(F)F)c2)C(C(=O)OC)=C(C)N1Cc1ccccc1,-,-,-,-,.,.
Cn1nnc(-c2ccc(OCc3ccccc3F)cc2)n1,-,-,-,-,.,.
CCN(CC)S(=O)(=O)c1ccc(Cl)c(C(=O)NNC(=O)c2csc(N3CCOCC3)n2)c1,-,-,-,-,.,.
O=C1Nc2ccc(F)cc2C12Nc1ccccc1-c1nnc(SCc3ccccc3)nc1O2 (configuration not stated),-,-,79.3,-,70.1,-
O=C(NCCO)C(=O)NCC1OCCCN1S(=O)(=O)c1cccs1 (configuration not stated),-,-,-,-,.,.
CN1C(=O)C(O)(C2COC(C)(C)CC2=O)c2ccccc21 (configuration not stated),-,-,31.8,-,-,-
Cc1cccc2nc3c(nc12)-c1ccccc1C3=O,-,-,40,-,-,-
Cc1ccc(CSc2nnc3c(n2)OC2(Nc4ccccc4-3)C(=O)Nc3ccc(F)cc32)cc1 (configuration not stated),-,-,78.7,-,70.5,-
O=C(Nc1ccccc1N1CCOCC1)c1cccc(F)c1,-,-,-,-,.,.
CCN(CC(=O)Nc1ccc2c(c1)OCCO2)C(=O)c1ccc(Cl)cc1Cl,-,-,-,-,.,.
O=C(Nc1ccc(Cl)c(-c2nc3ccccc3[nH]2)c1)c1ccc2c(c1)OCO2,-,-,-,-,.,.
O=C(NCc1cccs1)c1cc(-c2ccccc2)nn1CC1CC(c2cccc([N+](=O)[O-])c2)=NO1 (configuration not stated),-,-,-,-,.,.
COc1ccc(COn2c(=O)c(C)[n+]([O-])c3ccccc32)cc1OC,-,-,-,-,.,.
Cc1cccc(C)c1OCC(=O)NNC(=S)NC(=O)C1CC1,-,-,36.3,-,-,-
Cn1nc(OCc2ccccc2)ccc1=O,-,-,-,-,.,.
CCOCCCNC(=S)NNC(=O)CCn1nc(C)c(Br)c1C,-,-,45.2,-,-,-
SMILES,MOR-DOR ag,HTR5A ag,MOR-DOR inv ag,HTR5A inv ag,MOR-DOR inv conf,HTR5A inv count
Fc1ccccc1COc1ccc(Br)cc1CNCc1cccnc1,-,-,-,-,.,.
CCc1ccc(-c2csc(NC(=O)c3cccnc3)n2)cc1,-,-,-,-,.,.
CC(=O)Oc1ccc(OC(C)=O)c(SCCCCCN2CCOCC2)c1,-,-,29.4,-,-,-
N#C/C(=C\c1ccncc1)c1nc2ccccc2c(=O)[nH]1,-,-,32.8,-,-,-
c1cncc(-c2nnc(-c3cccnc3)nn2)c1,-,-,86,-,-,-
O=C(NNC(=S)NCC1CCCO1)c1cc(Br)ccc1Cl (configuration not stated),-,-,33,-,-,-
COc1ccccc1-c1nc(C#N)c(N2CCc3ccccc3C2)o1,-,-,-,-,.,.
